Assay results reported in PubChem BioAssay AID1159580 (chemical genetic matrix, 2015).
Hit rate of the full screen: of about 5,500 compounds, about 2,000 (36%) were called active. Roughly 18% stayed inconclusive and do not appear here. Cut-off read from the data, not from the text of the source: active = normalized growth mostly below about 0.91 (no sharp cut-off); inconclusive = no clear call, values can overlap the other calls; inactive = mostly above about 0.92. The list shows a part of the results.

Test: chemical genetic growth profiling, strain panel (AID 1159580);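 note: tested at 20 µM; growth read once vehicle control cultures reached saturation at 30 °C; 1 = growth at the plate median or of vehicle wells; lower values mean less growth of the strain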
Conditions: growth OD

Measured: normalized growth

CC(N)C(O)c1ccc(O)c(O)c1 (stereo unspecified)
inactive: S. cerevisiae deletion strains, locus YAL013W, strain DEP1, hits give low values 1 | S. cerevisiae deletion strains, locus YBR021W, strain FUR4, hits give low values 0.982 | S. cerevisiae deletion strains, locus YBR229C, strain ROT2, hits give low values 0.98 | S. cerevisiae deletion strains, locus YCL029C, strain bik1, hits give low values 0.981 | S. cerevisiae deletion strains, locus YDL035C, strain GPR1, hits give low values 0.988 | S. cerevisiae deletion strains, locus YDL074C, strain BRE1, hits give low values 1.02 | S. cerevisiae deletion strains, locus YDL101C, strain DUN1, hits give low values 0.998 | S. cerevisiae deletion strains, locus YDL134C, strain PPH21, hits give low values 1.01 | S. cerevisiae deletion strains, locus YDL185W, strain tfp1, hits give low values 0.977 | S. cerevisiae deletion strains, locus YDL192W, strain arf1, hits give low values 0.973 | S. cerevisiae deletion strains, locus YDR101C, strain arx1, hits give low values 0.992 | S. cerevisiae deletion strains, locus YDR150W, strain NUM1, hits give low values 0.999 | S. cerevisiae deletion strains, locus YDR162C, strain NBP2, hits give low values 1.04 | S. cerevisiae deletion strains, locus YDR318W, strain mcm21, hits give low values 0.979 | S. cerevisiae deletion strains, locus YDR388W, hits give low values 0.98 | S. cerevisiae deletion strains, locus YDR502C, strain sam2, hits give low values 0.999 | S. cerevisiae deletion strains, locus YEL061C, strain CIN8, hits give low values 0.998 | S. cerevisiae deletion strains, locus YER110C, hits give low values 0.97 | S. cerevisiae deletion strains, locus YER155C, strain BEM2, hits give low values 0.994 | S. cerevisiae deletion strains, locus YER167W, strain BCK2, hits give low values 0.98 | S. cerevisiae deletion strains, locus YGL078C, strain dbp3, hits give low values 0.994 | S. cerevisiae deletion strains, locus YGL086W, strain mad1, hits give low values 0.98 | S. cerevisiae deletion strains, locus YGL248W, strain PDE1, hits give low values 0.991 | S. cerevisiae deletion strains, locus YGR078C, strain PAC10, hits give low values 1.02 | S. cerevisiae deletion strains, locus YGR135W, strain pre9, hits give low values 1.01 | S. cerevisiae deletion strains, locus YGR229C, strain SMI1, hits give low values 1.02 | S. cerevisiae deletion strains, locus YGR252W, strain gcn5, hits give low values 0.901 | S. cerevisiae deletion strains, locus YHR030C, strain SLT2, hits give low values 0.99 | S. cerevisiae deletion strains, locus YHR079C, strain IRE1 (second series), hits give low values 0.976 | S. cerevisiae deletion strains, locus YHR094C, strain hxt1, hits give low values 0.988 | S. cerevisiae deletion strains, locus YHR129C, strain ARP1, hits give low values 0.997 | S. cerevisiae deletion strains, locus YHR200W, strain rpn10, hits give low values 0.971 | S. cerevisiae deletion strains, locus YIL066C, strain RNR3, hits give low values 0.986 | S. cerevisiae deletion strains, locus YIL073C, strain SPO22, hits give low values 0.958 | S. cerevisiae deletion strains, locus YIL125W, strain kgd1, hits give low values 0.988 | S. cerevisiae deletion strains, locus YIR030C, strain dcg1, hits give low values 0.993 | S. cerevisiae deletion strains, locus YJL095W, strain BCK1, hits give low values 1.02 | S. cerevisiae deletion strains, locus YJL134W, strain LCB3, hits give low values 0.993 | S. cerevisiae deletion strains, locus YJL168C, strain set2, hits give low values 0.984 | S. cerevisiae deletion strains, locus YJL187C, strain SWE1 (second series), hits give low values 1.01 | S. cerevisiae deletion strains, locus YJR043C, strain POL32, hits give low values 1.01 | S. cerevisiae deletion strains, locus YJR075W, strain HOC1, hits give low values 1.01 | S. cerevisiae deletion strains, locus YKL009W, strain mrt4, hits give low values 0.972 | S. cerevisiae deletion strains, locus YKL068W, hits give low values 0.991 | S. cerevisiae deletion strains, locus YKL085W, strain MDH1 (second series), hits give low values 0.98 | S. cerevisiae deletion strains, locus YKL085W, strain MDH1, hits give low values 0.98 | S. cerevisiae deletion strains, locus YKL190W, strain CNB1, hits give low values 1 | S. cerevisiae deletion strains, locus YKR001C, strain vps1, hits give low values 0.993 | S. cerevisiae deletion strains, locus YLR039C, strain RIC1, hits give low values 1.01 | S. cerevisiae deletion strains, locus YLR058C, strain SHM2, hits give low values 0.989 | S. cerevisiae deletion strains, locus YLR102C, strain apc9, hits give low values 0.989 | S. cerevisiae deletion strains, locus YLR262C, strain YPT6, hits give low values 0.997 | S. cerevisiae deletion strains, locus YLR268W, strain sec22, hits give low values 1.01 | S. cerevisiae deletion strains, locus YLR330W, strain CHS5, hits give low values 0.99 | S. cerevisiae deletion strains, locus YLR342W, strain FKS1 (second series), hits give low values 0.976 | S. cerevisiae deletion strains, locus YLR371W, strain rom2, hits give low values 0.971 | S. cerevisiae deletion strains, locus YLR418C, strain cdc73, hits give low values 1.04 | S. cerevisiae deletion strains, locus YML016C, strain PPZ1, hits give low values 0.991 | S. cerevisiae deletion strains, locus YML032C, strain rad52, hits give low values 0.971 | S. cerevisiae deletion strains, locus YML124C, strain tub3, hits give low values 0.983 | S. cerevisiae deletion strains, locus YMR078C, strain ctf18, hits give low values 0.971 | S. cerevisiae deletion strains, locus YMR223W, strain ubp8, hits give low values 0.968 | S. cerevisiae deletion strains, locus YMR263W, strain SAP30, hits give low values 1.02 | S. cerevisiae deletion strains, locus YMR307W, strain GAS1, hits give low values 0.95 | S. cerevisiae deletion strains, locus YNL067W, strain RPL9B, hits give low values 1.02 | S. cerevisiae deletion strains, locus YNL128W, strain TEP1, hits give low values 0.996 | S. cerevisiae deletion strains, locus YNL153C, strain GIM3, hits give low values 1.03 | S. cerevisiae deletion strains, locus YNL233W, strain BNI4, hits give low values 1.02 | S. cerevisiae deletion strains, locus YNL250W, strain rad50, hits give low values 0.978 | S. cerevisiae deletion strains, locus YNL271C, strain bni1, hits give low values 0.973 | S. cerevisiae deletion strains, locus YNL298W, strain CLA4, hits give low values 0.982 | S. cerevisiae deletion strains, locus YNL307C, strain MCK1, hits give low values 0.99 | S. cerevisiae deletion strains, locus YNL322C, strain KRE1, hits give low values 0.997 | S. cerevisiae deletion strains, locus YNR052C, strain pop2, hits give low values 0.959 | S. cerevisiae deletion strains, locus YOL006C, strain TOP1, hits give low values 1.02 | S. cerevisiae deletion strains, locus YOL012C, strain htz1 0.931 | S. cerevisiae deletion strains, locus YOL147C, strain pex11, hits give low values 0.983 | S. cerevisiae deletion strains, locus YOR061W, strain CKA2, hits give low values 0.998 | S. cerevisiae deletion strains, locus YOR069W, strain VPS5, hits give low values 0.991 | S. cerevisiae deletion strains, locus YOR136W, strain idh2, hits give low values 0.972 | S. cerevisiae deletion strains, locus YOR144C, strain elg1, hits give low values 0.977 | S. cerevisiae deletion strains, locus YOR184W, strain ser1, hits give low values 0.971 | S. cerevisiae deletion strains, locus YOR316C, strain cot1, hits give low values 0.981 | S. cerevisiae deletion strains, locus YPL055C, strain LGE1, hits give low values 1.03 | S. cerevisiae deletion strains, locus YPL241C, strain CIN2, hits give low values 1 | S. cerevisiae deletion strains, locus YPR119W, strain clb2, hits give low values 0.995 | S. cerevisiae deletion strains, locus YPR141C, strain kar3, hits give low values 0.976 | S. cerevisiae deletion strains, locus YPR163C, strain tif3, hits give low values 0.987 | S. cerevisiae deletion strains, locus YPR167C, strain met16, hits give low values 0.986 | S. cerevisiae deletion strains, strain wtn01, hits give low values 1.01 | S. cerevisiae strains, strain wild type, hits give low values 0.994
